Bioassay records (PubChem)
hcDAF12 agonist = H. contortus DAF-12 nuclear receptor activators, primary screen, cell-based, luminescence, HEK293, lit1-tk-luc reporter; 370,000 tested, 1.4% active; HEK293 hcDAF-12 lit1-tk-luc reporter; 0% DMSO, 100% Δ7-dafachronic acid; activation, % at 6.8 µM;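 active = activation above the mean of all tested compounds plus 3 SD, cut at about 5.5% in these data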
hgDAF12 agonist = H. glycines DAF-12 receptor agonists, primary screen, cell-based, luminescence, HEK293, GAL4 fusion, UAS-luciferase | Nuclear hormone receptor DAF-12 (Heterodera glycines), GAL4 fusion | HEK293 GAL4-hgDAF12 UAS-luciferase reporter, agonist luminescence; normalized to butyrate control | activation, % at 6.8 µM | 370,000 tested, 1.8% active;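 active = activation above a cutoff set at the mean of all screened compounds plus 3 SD, cut at about 10% in these data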
DAX1 inh-1 = DAX1 (NR0B1) inhibitors on StAR promoter, primary screen, cell-based, luminescence, SF-1 (NR5A1), full-length DAX-1. 370,000 tested, 1.1% active. AID 652010, 2013. HEK293T StAR-luciferase reporter, SF-1/DAX-1 repression relief. inhibition, % at 6.8 µM;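 active = inhibition above the mean over all tested compounds plus 3 SD, cut at about 3.6% in these data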;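 note: higher inhibition means more luminescence from relief of DAX-1 repression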
ssDAF12 agonist = S. stercoralis DAF-12 nuclear receptor activators, primary screen, cell-based, luminescence, HEK293, GRIP1 co-expression, lit1-tk-luc. Nuclear hormone receptor DAF-12 (Strongyloides stercoralis). HEK293 ssDAF-12/GRIP1 lit1-tk-luc reporter; % of 3 µM dafachronic acid response. activation, % at 6.8 µM. 370,000 tested, 1% active;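 active = activation above the mean over all tested compounds plus 3 SD, cut at about 0.9% in these data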
DAX1 inh-2 = DAX1 (NR0B1) inhibitors, primary screen, cell-based, HEK293, Gal4-DAX1, luciferase luminescence; Nuclear receptor subfamily 0 group B member 1 (Homo sapiens), P51843; HEK293 Gal4-DAX1 luciferase reporter; inhibition, % at 6.75 µM; 340,000 tested, 0.99% active; AID 504766, 2011;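 active = inhibition above the mean over all tested compounds plus 3 SD, cut at about 4.2% in these data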;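 note: inhibition shows as a rise in luminescence from relieved DAX1 repression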
Target sequence (P51843 207-470 limits assumed): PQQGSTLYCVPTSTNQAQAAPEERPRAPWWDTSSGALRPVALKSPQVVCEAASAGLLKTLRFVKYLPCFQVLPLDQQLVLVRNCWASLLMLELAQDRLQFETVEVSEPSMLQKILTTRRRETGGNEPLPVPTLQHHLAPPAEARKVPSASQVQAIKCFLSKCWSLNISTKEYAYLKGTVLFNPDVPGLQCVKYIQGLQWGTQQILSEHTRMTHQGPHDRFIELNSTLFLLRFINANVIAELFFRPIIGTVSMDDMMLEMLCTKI
Numbers stand for hits; i = inactive; nt = not tested or not shown. Only some compounds are listed: those with a hit (about 4.1% of all), similar ones and a draw of the others.

SMILES	hcDAF12 agonist	hgDAF12 agonist	DAX1 inh-1	ssDAF12 agonist	DAX1 inh-2
CNC(=O)c1c(Cl)cnn1-c1ccc(C)cc1	i	11.8	i	i	i
CC(C)N(Cc1ccccc1)C(=O)CN1C(=O)NC2(CCCC2)C1=O	i	i	4.1	i	i
C=CCN(CC#CCN(C)C(=O)c1cccn1C(=O)OC(C)(C)C)Cc1ccc(OC)cc1OC	i	i	i	i	nt
O=C(/C=C/c1ccc(F)cc1)NCCC1=CCCCC1	i	i	i	i	i
CCCn1nnc(NC(=O)c2cc3ccccc3o2)n1	i	i	i	i	5.7
S=C(NN=C1C2CC3CC(C2)CC1C3)Nc1ccccc1	6.1	i	i	1.2	i
CC(=O)Nc1ccc2c(c1Br)Cc1ccccc1-2	i	12.8	i	i	i
Cc1ccc(OCCNC(=O)[C@@H](Cc2ccccc2)NC(=O)[C@H]2O[C@@H](n3ccc(=O)[nH]c3=O)[C@H](O)[C@@H]2O)cc1C	i	i	i	i	nt
C#CCNC(=O)C[C@@H]1C(=O)N(Cc2ccc(OC)cc2)/C2=C/CCCCC[C@@]21C(=O)OCC	i	i	i	i	nt
O=c1c(-c2ccccc2)nc2ccccc2n1C(c1ccccn1)c1nc2ccccc2[nH]1 (configuration not stated)	i	i	i	i	nt
S=c1[nH]nc(-c2ccn[nH]2)n1-c1ccccc1Cl	i	i	i	1.2	i
COc1cccc(/C=C2\CC3(OC(=O)c4ccccc4)CCCN2C3)c1 (configuration not stated)	i	i	i	i	nt
CC(=O)c1ccc(N=Nc2c(C)[nH]n(-c3ccccc3)c2=O)cc1	i	i	i	0.9	i
CCCC(=O)N(CCN1CCOCC1)c1nc2c(OCC)cccc2s1	nt	nt	nt	nt	i
Cc1ccc(S(=O)(=O)N2O[C@@H](c3ccccc3)C[C@H]2CON2C(C)(C)CCCC2(C)C)cc1	i	i	nt	i	nt
Cc1cc(N/N=C/c2ccccc2Br)nc2ccccc12	i	i	i	i	i
CC(OC(=O)c1cccnc1Cl)C(=O)Nc1ccc(S(N)(=O)=O)cc1 (configuration not stated)	i	i	i	i	6.2
O=C(NCCC(=O)N1CCN(c2ccccc2F)CC1)c1ccco1	i	i	3.7	i	i
Cc1nc2c(-c3ccccc3)c[nH]n2c(=O)c1Cc1ccccc1	i	i	i	i	5.7
C/C(=N\NC(=O)c1nnn(-c2nonc2N)c1-c1ccccc1)c1cccnc1	i	i	i	i	i
Cc1cc2c(SCC(=O)Nc3cccc(O)c3)ncnc2s1	6.4	i	i	1.4	i
Cc1cccnc1NC(=S)Nc1ccc(Br)cc1Cl	i	12	i	i	6.7
C=CCNC(=O)C1CCN(c2cncnc2)CC1	i	i	i	i	nt
O=C(CC(=O)c1ccccc1)Nc1ccc2c(c1)OCCO2	i	12	i	i	i
CCc1ccc(C(=O)NC2CCCCC2)s1	i	11	i	i	i
SMILES	hcDAF12 agonist	hgDAF12 agonist	DAX1 inh-1	ssDAF12 agonist	DAX1 inh-2
CC(=O)c1cccc(NC(=S)NC(=O)c2ccc(Cl)cc2)c1	i	i	i	i	i
CCOC(=O)[C@]12CCCC=C1N(CCCOC)C(=O)[C@@H]2CC(=O)NCc1cccs1	i	i	i	i	nt
Cc1ccc(CSc2nnc(SCC(=O)N/N=C/c3ccc(C(=O)O)cc3)s2)cc1	i	i	i	i	4.3
COc1ccc(CNC(=O)CSc2ccsc2[N+](=O)[O-])cc1	i	i	i	1.3	i
O=C(c1cc(-c2ccc3c(c2)OCO3)on1)N1CCCCC1	5.8	i	i	i	i
O=C1C(C2=NC(c3ccccn3)C3C(=O)N(c4ccccc4)C(=O)C23)=C(O)c2ccccc21 (configuration not stated)	i	i	i	i	4.3
Cc1cc(C)cc(C(=O)OCCCN(C)C2CN(Cc3cn(Cc4ccccc4C(F)(F)F)nn3)S(=O)(=O)C2)c1 (configuration not stated)	i	i	i	i	nt
CC(=O)Nc1ncc(N=Nc2cccc(C(F)(F)F)c2)s1	i	i	i	i	i
CC(C)(C)c1ccc(CNc2nc(-c3ccccn3)nnc2-c2ccccc2)cc1	i	i	nt	i	nt
O=C(Nc1ccc(F)cc1F)C1CCN(c2ncnc3c2sc2cccc(F)c23)CC1	i	i	i	i	i
COc1cccc(C(=O)N[C@H](C(=O)N2CCC[C@H]2C(=O)NCc2ccccc2)c2ccccc2)c1	i	i	i	i	nt
C(=C\c1ccccc1)/C=N/N1CCN(c2ccccn2)CC1	i	11.2	i	i	i
Cc1ccc(-n2c(COc3ccccc3)nnc2SCC(=O)Nc2ccccc2-c2ccccc2)cc1	i	i	i	i	nt
COc1ccc2c(C)cc3nncn3c2c1	i	i	i	i	4.2
O=C(Cc1c[nH]c2ccccc12)Nc1ccc(Nc2cccnc2)c(-c2ccc(OC(F)(F)F)cc2)c1	i	i	i	i	nt
COCCNC(=O)CN(Cc1ccc(F)cc1)C(=O)CCC(=O)Nc1nccs1	i	i	i	i	4.2
Cc1cc(NC(=O)C(C)Sc2nc(-c3cccs3)nc3ccccc23)no1 (configuration not stated)	i	i	i	i	4.5
CCOC(=O)CSc1nc2cc(C)ccc2cc1C#N	i	11	i	i	i
C[C@H](O)[C@@H]1CN2CCc3ccc(-c4ccc5c(c4)OCO5)cc3[C@@H]2C[C@@H]1N(C)C(=O)Nc1ccccc1	i	i	i	i	nt
COCC(=O)N[C@H]1C[C@@H]2O[C@H](CO)CC[C@@H]2O[C@@H]1CCc1ccc(-c2ccccc2)cc1	i	i	i	i	nt
CN1[C@@H](Cc2ccccc2)COc2cccc(N3CCCC3)c2S1(=O)=O	i	i	i	i	nt
Cc1ccc(-c2nc3ccc(C)cn3c2Cc2cccc(Cl)c2)cc1	i	i	3.8	i	nt
CC(=O)c1c(C(=O)O)c2ccccc2[nH]c1=O	i	i	i	i	4.8
CCn1c(=O)n(CC(=O)N2CCN(C(C)=O)CC2)c(=O)c2ccccc21	i	i	i	i	nt
CCCC/C=C1/[C@@H](CC)N(Cc2ccc(OC)cc2OC)C2=N[C@H](c3ccccc3)CC(=O)N21	i	i	nt	i	nt
C[C@H](O)[C@@H]1CN2CCc3ccc(N4CCOCC4)cc3[C@@H]2C[C@@H]1N(C)C(=S)NCCc1ccccc1	i	i	i	i	nt
O=C1C2CCCN2C(c2ccccc2)N1c1cccc(Cl)c1 (configuration not stated)	i	i	i	i	i
Nn1c(SCC(=O)N2c3ccccc3Sc3ccc(Cl)cc32)nnc1-c1cc(-c2ccc(F)cc2)n[nH]1	i	i	i	i	nt
Cc1cccc(C(=O)NNC(=O)c2cccc(C)c2)c1	i	i	i	i	i
